# Laboratory results reported in ChEMBL document CHEMBL2218924, “A broad activity screen in support of a chemogenomic map for kinase signalling research and drug discovery” (Biochem J, 2013).
# Legend:
# [1] = target: T1, Serine/threonine-protein kinase TBK1 (Homo sapiens) (UniProt Q9UHD2); conditions: at 10 µM
# T1 sequence (whole entry): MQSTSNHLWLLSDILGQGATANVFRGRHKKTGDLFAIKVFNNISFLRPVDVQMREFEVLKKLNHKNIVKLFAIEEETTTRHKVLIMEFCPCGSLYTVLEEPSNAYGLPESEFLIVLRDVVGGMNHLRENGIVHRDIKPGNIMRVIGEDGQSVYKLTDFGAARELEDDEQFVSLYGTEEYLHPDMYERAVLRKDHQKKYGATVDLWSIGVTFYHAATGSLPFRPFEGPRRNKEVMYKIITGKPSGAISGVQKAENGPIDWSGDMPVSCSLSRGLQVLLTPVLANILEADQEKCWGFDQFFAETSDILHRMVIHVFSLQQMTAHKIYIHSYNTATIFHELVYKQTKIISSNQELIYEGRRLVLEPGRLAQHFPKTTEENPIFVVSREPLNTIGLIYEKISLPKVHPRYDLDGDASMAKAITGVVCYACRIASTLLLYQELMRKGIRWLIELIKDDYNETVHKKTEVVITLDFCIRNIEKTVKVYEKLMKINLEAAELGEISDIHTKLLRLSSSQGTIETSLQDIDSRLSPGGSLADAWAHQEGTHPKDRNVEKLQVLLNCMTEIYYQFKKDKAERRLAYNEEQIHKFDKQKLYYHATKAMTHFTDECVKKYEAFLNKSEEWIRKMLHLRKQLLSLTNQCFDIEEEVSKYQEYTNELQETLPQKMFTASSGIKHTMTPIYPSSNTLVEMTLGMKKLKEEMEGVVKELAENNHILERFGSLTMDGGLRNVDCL
# [2] = target: T2, TGF-beta receptor type-1 (Homo sapiens) (UniProt P36897); conditions: at 1 µM
# T2 sequence (whole entry): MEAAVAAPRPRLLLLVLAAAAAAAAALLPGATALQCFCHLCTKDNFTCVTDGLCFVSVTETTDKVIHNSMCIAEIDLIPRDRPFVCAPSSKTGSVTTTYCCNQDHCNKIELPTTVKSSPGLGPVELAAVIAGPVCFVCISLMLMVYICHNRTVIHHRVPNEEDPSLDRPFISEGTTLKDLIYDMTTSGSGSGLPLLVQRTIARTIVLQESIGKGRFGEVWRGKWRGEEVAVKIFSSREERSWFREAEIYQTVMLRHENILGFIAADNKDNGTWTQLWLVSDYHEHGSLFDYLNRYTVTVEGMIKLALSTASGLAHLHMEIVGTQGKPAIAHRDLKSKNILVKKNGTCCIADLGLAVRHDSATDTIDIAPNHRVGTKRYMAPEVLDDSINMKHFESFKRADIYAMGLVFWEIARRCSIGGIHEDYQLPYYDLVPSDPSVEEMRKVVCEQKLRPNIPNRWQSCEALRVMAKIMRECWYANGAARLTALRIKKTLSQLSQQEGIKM
# [3] = target: T2, TGF-beta receptor type-1 (Homo sapiens); conditions: at 10 µM
# [4] = target: Insulin-like growth factor 1 receptor (Homo sapiens) (UniProt P08069); conditions: at 1 µM
# Chain of Insulin-like growth factor 1 receptor (Homo sapiens) (P08069 31-736 limits assumed): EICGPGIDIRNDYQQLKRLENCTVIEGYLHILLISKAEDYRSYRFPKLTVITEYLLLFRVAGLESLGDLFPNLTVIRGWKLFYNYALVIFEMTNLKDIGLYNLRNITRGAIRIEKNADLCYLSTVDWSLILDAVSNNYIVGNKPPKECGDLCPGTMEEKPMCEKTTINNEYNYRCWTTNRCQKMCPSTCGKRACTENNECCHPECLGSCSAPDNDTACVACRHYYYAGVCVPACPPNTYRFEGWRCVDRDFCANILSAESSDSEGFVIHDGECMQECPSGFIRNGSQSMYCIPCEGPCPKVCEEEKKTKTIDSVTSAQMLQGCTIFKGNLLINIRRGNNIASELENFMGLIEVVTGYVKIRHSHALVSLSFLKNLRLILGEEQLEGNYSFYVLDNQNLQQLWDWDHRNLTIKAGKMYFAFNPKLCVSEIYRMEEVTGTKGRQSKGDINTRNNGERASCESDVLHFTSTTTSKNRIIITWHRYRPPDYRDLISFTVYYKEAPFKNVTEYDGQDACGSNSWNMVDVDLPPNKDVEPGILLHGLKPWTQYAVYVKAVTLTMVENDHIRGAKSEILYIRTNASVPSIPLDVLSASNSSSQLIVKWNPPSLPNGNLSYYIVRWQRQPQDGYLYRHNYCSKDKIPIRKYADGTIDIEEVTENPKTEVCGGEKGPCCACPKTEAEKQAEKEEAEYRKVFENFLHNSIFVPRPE
# Chain of Insulin-like growth factor 1 receptor (Homo sapiens) (P08069 741-1367 limits assumed): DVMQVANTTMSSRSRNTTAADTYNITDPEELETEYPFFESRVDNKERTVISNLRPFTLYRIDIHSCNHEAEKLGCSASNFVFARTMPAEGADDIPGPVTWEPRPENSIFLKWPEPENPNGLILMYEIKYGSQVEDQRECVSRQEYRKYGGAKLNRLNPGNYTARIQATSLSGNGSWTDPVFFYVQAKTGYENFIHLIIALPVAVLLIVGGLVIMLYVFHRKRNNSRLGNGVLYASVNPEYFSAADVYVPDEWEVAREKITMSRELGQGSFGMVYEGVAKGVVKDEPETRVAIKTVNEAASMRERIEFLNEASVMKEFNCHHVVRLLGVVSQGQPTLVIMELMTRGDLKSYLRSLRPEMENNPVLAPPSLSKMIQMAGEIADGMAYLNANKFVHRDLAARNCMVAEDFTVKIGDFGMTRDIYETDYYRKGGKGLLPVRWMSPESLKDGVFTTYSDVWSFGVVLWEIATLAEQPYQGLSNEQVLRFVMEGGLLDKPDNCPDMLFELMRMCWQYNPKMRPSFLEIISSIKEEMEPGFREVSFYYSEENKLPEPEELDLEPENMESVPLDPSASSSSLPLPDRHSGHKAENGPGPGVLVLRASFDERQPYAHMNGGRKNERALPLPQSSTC
# [5] = target: Insulin-like growth factor 1 receptor (Homo sapiens) (UniProt P08069); conditions: at 10 µM
# [6] = target: T3, Inhibitor of nuclear factor kappa-B kinase subunit alpha (Homo sapiens) (UniProt O15111); conditions: at 1 µM
# T3 sequence (whole entry): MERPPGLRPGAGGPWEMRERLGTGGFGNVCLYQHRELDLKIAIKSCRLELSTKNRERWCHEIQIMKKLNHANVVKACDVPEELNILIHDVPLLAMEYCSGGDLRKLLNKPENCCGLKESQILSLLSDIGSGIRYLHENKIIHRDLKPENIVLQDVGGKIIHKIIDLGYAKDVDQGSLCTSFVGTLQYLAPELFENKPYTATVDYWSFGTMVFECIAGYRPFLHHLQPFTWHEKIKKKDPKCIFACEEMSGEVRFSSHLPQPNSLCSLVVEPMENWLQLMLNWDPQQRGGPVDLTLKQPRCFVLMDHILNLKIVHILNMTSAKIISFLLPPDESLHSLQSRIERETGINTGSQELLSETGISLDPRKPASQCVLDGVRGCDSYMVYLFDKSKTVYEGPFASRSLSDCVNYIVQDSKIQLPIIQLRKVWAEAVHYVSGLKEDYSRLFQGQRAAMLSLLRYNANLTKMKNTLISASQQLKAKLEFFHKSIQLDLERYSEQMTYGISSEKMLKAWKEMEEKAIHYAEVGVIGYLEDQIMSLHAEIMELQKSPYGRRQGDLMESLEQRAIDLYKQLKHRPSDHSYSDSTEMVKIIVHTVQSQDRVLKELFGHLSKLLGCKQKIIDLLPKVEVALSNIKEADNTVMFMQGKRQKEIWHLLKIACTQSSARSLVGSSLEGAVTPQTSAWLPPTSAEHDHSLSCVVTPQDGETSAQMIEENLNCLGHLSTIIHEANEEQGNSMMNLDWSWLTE
# [7] = target: T3, Inhibitor of nuclear factor kappa-B kinase subunit alpha (Homo sapiens); conditions: at 10 µM
# [8] = target: T4, Inhibitor of nuclear factor kappa-B kinase subunit beta (Homo sapiens) (UniProt O14920); conditions: at 1 µM
# T4 sequence (whole entry): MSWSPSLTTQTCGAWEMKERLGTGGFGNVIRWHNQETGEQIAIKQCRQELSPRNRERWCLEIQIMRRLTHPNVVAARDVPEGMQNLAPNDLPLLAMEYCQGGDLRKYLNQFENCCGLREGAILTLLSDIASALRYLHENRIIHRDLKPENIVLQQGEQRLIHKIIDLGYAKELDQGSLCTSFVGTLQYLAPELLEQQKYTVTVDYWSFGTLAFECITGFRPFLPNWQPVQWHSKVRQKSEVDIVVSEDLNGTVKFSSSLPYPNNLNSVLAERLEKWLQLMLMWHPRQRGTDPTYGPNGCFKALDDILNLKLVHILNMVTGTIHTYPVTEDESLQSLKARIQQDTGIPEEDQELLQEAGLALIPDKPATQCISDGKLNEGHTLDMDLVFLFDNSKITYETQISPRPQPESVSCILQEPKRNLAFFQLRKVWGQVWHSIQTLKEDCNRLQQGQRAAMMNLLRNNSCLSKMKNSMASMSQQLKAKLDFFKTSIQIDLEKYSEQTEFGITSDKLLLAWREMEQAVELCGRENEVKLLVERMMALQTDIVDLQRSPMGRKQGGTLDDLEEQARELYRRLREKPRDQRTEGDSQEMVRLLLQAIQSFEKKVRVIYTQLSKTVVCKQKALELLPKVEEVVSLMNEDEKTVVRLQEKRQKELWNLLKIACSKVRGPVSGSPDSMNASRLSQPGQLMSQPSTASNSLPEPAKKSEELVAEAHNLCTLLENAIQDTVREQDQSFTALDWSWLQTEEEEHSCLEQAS
# [9] = target: T4, Inhibitor of nuclear factor kappa-B kinase subunit beta (Homo sapiens); conditions: at 10 µM
# [10] = target: Insulin receptor (Homo sapiens) (UniProt P06213); conditions: at 1 µM
# Chain of Insulin receptor (Homo sapiens) (P06213 28-758 limits assumed): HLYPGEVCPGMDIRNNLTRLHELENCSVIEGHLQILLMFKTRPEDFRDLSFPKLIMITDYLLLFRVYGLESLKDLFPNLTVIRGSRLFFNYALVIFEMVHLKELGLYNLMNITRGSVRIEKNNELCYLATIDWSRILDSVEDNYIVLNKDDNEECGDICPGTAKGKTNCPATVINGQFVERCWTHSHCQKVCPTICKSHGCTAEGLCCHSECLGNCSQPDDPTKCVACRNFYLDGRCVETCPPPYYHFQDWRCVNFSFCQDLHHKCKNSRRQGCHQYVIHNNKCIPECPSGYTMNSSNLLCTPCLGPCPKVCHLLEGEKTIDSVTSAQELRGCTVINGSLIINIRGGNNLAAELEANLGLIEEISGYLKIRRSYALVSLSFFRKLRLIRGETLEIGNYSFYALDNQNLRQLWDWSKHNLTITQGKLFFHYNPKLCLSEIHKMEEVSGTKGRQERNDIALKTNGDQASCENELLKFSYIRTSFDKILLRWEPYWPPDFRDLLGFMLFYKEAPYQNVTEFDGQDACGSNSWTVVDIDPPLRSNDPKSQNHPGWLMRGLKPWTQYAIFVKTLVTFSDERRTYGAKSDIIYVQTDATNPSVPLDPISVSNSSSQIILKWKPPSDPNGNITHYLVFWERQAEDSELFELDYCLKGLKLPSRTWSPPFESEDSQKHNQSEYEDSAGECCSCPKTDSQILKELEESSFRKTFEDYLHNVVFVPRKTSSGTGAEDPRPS
# Chain of Insulin receptor (Homo sapiens) (P06213 763-1382 limits assumed): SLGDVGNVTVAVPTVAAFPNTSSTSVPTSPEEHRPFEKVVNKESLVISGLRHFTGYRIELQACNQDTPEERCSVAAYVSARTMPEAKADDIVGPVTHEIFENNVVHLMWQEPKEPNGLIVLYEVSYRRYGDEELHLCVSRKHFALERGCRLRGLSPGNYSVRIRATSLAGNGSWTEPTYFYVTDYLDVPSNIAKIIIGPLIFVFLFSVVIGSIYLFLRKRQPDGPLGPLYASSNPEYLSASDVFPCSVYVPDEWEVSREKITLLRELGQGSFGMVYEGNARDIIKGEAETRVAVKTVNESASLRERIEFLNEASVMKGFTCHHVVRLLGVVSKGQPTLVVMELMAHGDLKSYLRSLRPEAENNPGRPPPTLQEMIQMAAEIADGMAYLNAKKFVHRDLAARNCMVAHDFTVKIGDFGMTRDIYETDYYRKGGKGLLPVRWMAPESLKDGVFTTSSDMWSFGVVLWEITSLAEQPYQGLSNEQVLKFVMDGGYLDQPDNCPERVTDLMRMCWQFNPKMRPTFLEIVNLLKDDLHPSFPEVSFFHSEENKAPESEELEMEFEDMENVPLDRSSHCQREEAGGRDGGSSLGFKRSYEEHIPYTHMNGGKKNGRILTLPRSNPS
Structure (SMILES),residual activity [1] [%],residual activity [2] [%],residual activity [3] [%],residual activity [4] [%],residual activity [5] [%],residual activity [6] [%],residual activity [7] [%],residual activity [8] [%],residual activity [9] [%],residual activity [10] [%]
Cc1cccc(-c2[nH]c(C(C)(C)C)nc2-c2ccc3c(c2)OCO3)n1,72,10,0,106,96,,,,,
O=c1cc(-c2cccc3c2Sc2ccccc2S3)oc(N2CCOCC2)c1,80,114,88,105,101,98,93,106,103,105
CC[n+]1c(/C=C/N(C)c2ccccc2)n(-c2ccccc2)c2ccc(-c3nc4ccccc4s3)cc21,68,80,102,97,86,92,93,105,102,107
CO[C@@H]1[C@H](N(C)C(=O)c2ccccc2)C[C@H]2O[C@]1(C)n1c3ccccc3c3c4c(c5c6ccccc6n2c5c31)C(=O)NC4,1,85,,92,84,101,91,,84,87
COc1cc2ncc(-c3ccccc3)nc2cc1OC,76,,,,,,,95,95,
Oc1n[nH]c2nnc(-c3c(-c4ccccc4)nn4ccccc34)cc12,60,84,74,84,91,102,92,97,93,47
CCOc1cc2ncnc(Nc3cccc(Br)c3)c2cc1OCC,33,89,81,104,100,108,108,97,82,104
COc1ccc(C(=O)Nc2sc3c(c2C(N)=O)CCCC3)cc1OC,71,71,92,87,88,,113,99,88,105
CC#CC(=O)Nc1cc2c(Nc3ccc(F)c(Cl)c3)ncnc2cn1,72,74,89,98,93,97,95,96,96,101
Nc1cccc(-c2cc3c(Oc4cccc(O)c4)ncnc3[nH]2)c1,19,101,56,105,85,88,78,,91,
Cc1nc2cc3nc(-c4cccs4)cnc3cc2n1C,87,98,118,115,106,125,106,106,106,117
O=C1Nc2ccc(Br)cc2/C1=C\c1cc2c([nH]1)CCCC2,65,,,,,102,115,,,
N#C/C(=C(\N)Sc1ccc(N)cc1)c1ccccc1C(F)(F)F,16,101,95,103,102,101,121,106,109,113
COc1cc2ncnc(Nc3ccc(NC(=O)c4ccccc4)cc3)c2cc1OC,75,98,,,103,102,96,109,106,
COc1cc2ncnc(N3CCN(C(=O)Nc4ccc(Oc5ccccc5)cc4)CC3)c2cc1OC,53,80,76,,,103,,113,115,115
O=C1NC(=O)/C(=C\c2ccc3nccnc3c2)S1,27,92,75,105,89,100,54,102,69,107
CN(C)CCCn1cc(C2=C(c3c[nH]c4ccccc34)C(=O)NC2=O)c2ccccc21,22,91,71,110,,101,58,104,82,
c1ccc(-c2n[nH]cc2-c2ccnc3ccccc23)nc1,66,6,0,99,82,,,,,108
c1ccc(-c2n[nH]c3c2oc2ccccc23)cc1,55,82,88,,,97,88,,,
O=C1Nc2cc(Br)ccc2/C1=C1/Nc2ccccc2/C1=N\O,15,88,77,99,101,105,100,101,85,75
